# Laboratory results reported in PubChem BioAssay (Tox21).
# Unmarked numbers belong to inactive results. A call without a number means that no potency is given here. The source made the active and inactive calls. Calls follow the shape of the dose curve; as a rule, active = well fitted curve in the direction sought with a large enough effect in the repeat runs; inconclusive = weak or mixed curves; inactive = flat fitted curve, though single readings scatter.
# Assay: qHTS assay to test for compound auto fluorescence at 535 nm (green) in HepG2 cells (AID 720675)
# Conditions: green autofluorescence 485/535 nm, 1 h; series mostly up to 91.3 µM
# Source text: National Center for Advancing Translational Sciences [NCATS]
# NIH Chemical Genomics Center [NCGC]
# U.S. Environmental Protection Agency [EPA]
# National Institutes of Environmental Health Sciences [NIEHS]
# National Toxicology Program [NTP]
# U.S. Food and Drug Administration [FDA]
# Compound auto fluorescence often interferes with screening of the compound library against various biological targets and signaling pathways. Some of these compounds may have fluorophoric properties. Such properties may interfere with the assay outputs resulting in false positives and/or negatives. To decrease such complications and ensure the compound activities are relevant in terms of biological response, the Tox21 10K compound library was screened for auto fluorescence.
# From the fluorophores used as reporter signals in our screening assays, the auto fluorescence equivalencies of compounds against three fluorophores have been evaluated: Triamterene, Fluorescein and Rose Bengal sodium for blue, green and red fluorescence, respectively. The fluorescence intensities were measured using Excitation/Emission wavelengths at 405/460nm, 485/535nm and 540/590nm for blue, green and red labels, respectively. This assay includes the green fluorescence data.
# Tox21 Assay Protocol Summary:
# 2,000 HepG2 cells in 5 uL of culture medium (MEM containing 10% FBS) per well were dispensed into black wall/clear bottom 1536-well plates using a Multidrop Combi Dispenser (ThermoFisher Scientific, Waltham, MA). The assay plates were incubated overnight at 37 C to allow cell attachment to the well bottom, followed by the transfer of 23 nL compound or DMSO vehicle by a pintool work station (Kalypsys , San Diego, CA). After the assay plates were incubated for 1 hr at 37 C and 5% CO2, fluorescence intensities in the assay plates were measured by an Envision (PerkinElmer, Shelton, CT) plate reader using three labels for measuring blue, green and red fluorescence at […] 460, 535 and 590 nm respectively.
SMILES,Potency,"fluorescence, % of fluorescein control"
ClCCl,inactive,
CCn1c2ccccc2c2cc([N+](=O)[O-])ccc21,inactive,
O=C(O)CCN(C1(C(=O)NO)CCCC1)S(=O)(=O)c1ccc(Oc2ccc(F)cc2)cc1,inactive,
CNc1ccc([N+](=O)[O-])cc1,inactive,
O=C(O)c1cc(O)c2ccccc2c1O,inactive,
CCCCCCCCCCCCOC(=O)c1ccc(O)cc1,inactive,
O=c1c(O)c(-c2ccc(O)cc2O)oc2cc(O)cc(O)c12,inactive,
Cc1cccc(C(=O)O)c1O,inactive,
CC1(C)CCC[C@]2(C)[C@H]3CC(=O)O[C@]3(C)CC[C@@H]12,inactive,
Clc1sc(Cl)c(Cl)c1Cl,inactive,
O=C(/C=C/c1ccc(O)c(O)c1)O[C@@H](C(=O)O)[C@@H](OC(=O)/C=C/c1ccc(O)c(O)c1)C(=O)O,inactive,
Nc1ccc(NCCO)c([N+](=O)[O-])c1,inactive,
C=C(C)c1cccc(C(=C)C)c1,inactive,
CCC(C)[O-].CCC(C)[O-].CCOC(=O)/C=C(/C)[O-].[Al+3],inactive,
OCCN1CCN(CCCN2c3ccccc3Sc3ccc(C(F)(F)F)cc32)CC1,inactive,
Cc1cc(-n2nc3ccc(Cl)cc3n2)c(O)c(C(C)(C)C)c1,inactive,
[Cu+],inactive,
C#CC1(O)CC[C@H]2[C@@H]3CCC4=CCCC[C@@H]4[C@H]3CC[C@@]21C (stereo not given in full),inactive,
O=C(O)c1cc(-c2ccc(F)cc2F)ccc1O,,-0.0913% [at 18.6 µM]
COc1ccc2cc1Oc1ccc(cc1)C[C@H]1c3c(cc4c(c3Oc3cc5c(cc3OC)CCN(C)[C@@H]5C2)OCO4)CCN1C,inactive,

SMILES,Potency,"fluorescence, % of fluorescein control"
O=C1NC(=O)[C@@H]2CC=CC[C@H]12,inactive,
O=C1C(c2[nH]c3ccc(S(=O)(=O)O)cc3c2O)=Nc2ccc(S(=O)(=O)O)cc21,inactive,
CCCC[P+](C)(CCCC)CCCC,inactive,
CCCCCCCCCCOC(=O)c1ccccc1C(=O)OCCCCCCCC,inactive,
CC(=O)CC(=O)Nc1ccc(S(=O)(=O)O)cc1,inactive,
CCCCC(CC)CN1CN(CC(CC)CCCC)CC(C)(N)C1 (stereo not given),,0.0031% [at 18.6 µM]
[Cl][Pt-2]([Cl])([Cl])[Cl],inactive,
S=c1nccc[nH]1,inactive,
CCCCN(CCCC)CC(O)c1cc(Cl)cc2c1-c1ccc(Cl)cc1/C2=C/c1ccc(Cl)cc1 (stereo not given),inactive,
Oc1c(I)cc(Cl)c2cccnc12,inactive,
CCCCCC/C=C\CCCCCCCC(=O)O,inactive,
CC[N+](CC)(CC)CCOc1ccc(/C=C/c2ccccc2)cc1,inactive,
O=[N+]([O-])c1cccc(C(F)(F)F)c1,inactive,
c1cnccn1,inactive,
Cc1c2ccccc2c(C)c2c1ccc1ccccc12,inactive,
NC[C@H]1O[C@H](O[C@H]2[C@H](O[C@@H]3O[C@H](CO)[C@@H](O)[C@H]3O)C(O)[C@H](N)C[C@@H]2N)[C@H](N)[C@@H](O)[C@@H]1O (stereo not given in full),,0.155% [at 18.6 µM]
CCCCCCCCCCCC(=O)OCC(C)OC(=O)CCCCC(=O)O (stereo not given),inactive,
CC(C)(C)CC(C)(C)c1ccc(Nc2ccc(C(C)(C)CC(C)(C)C)cc2)cc1,,0.0549% [at 3.72 µM]
CCOC(=O)Cn1cccc1-c1nc(-c2ccc(OC)cc2)c(-c2ccc(OC)cc2)s1,inactive,
CN(C)C(=O)COC(=O)Cc1ccc(OC(=O)c2ccc(N=C(N)N)cc2)cc1,inactive,
